# Assay results published in PubChem BioAssay AID1159580 (chemical genetic matrix, 2015).
# Several values for one entry are separate records, joined by “and”; a condition that tells them apart may be missing. Identical values can stand only once. The whole screen tested about 5,500 compounds, of which about 2,000 (36%) were called active. About 18% were inconclusive and are not listed. No stated cut-off is given here; in the data, active means normalized growth mostly below about 0.91 (no sharp cut-off); inconclusive means no clear call, values can overlap the other calls; inactive means mostly above about 0.92. This is one part of the list.
# Experiment: chemical genetic growth profiling, strain panel (AID 1159580);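 further: tested at 20 µM; growth read once vehicle control cultures reached saturation at 30 °C; 1 = growth at the plate median or of vehicle wells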
# Details: S. cerevisiae deletion strains, growth OD
compound,measurement,setting,value
CC(C)=CCc1c2c(c3occ(-c4ccc(O)cc4)c(=O)c3c1O)C=CC(C)(C)O2,normalized growth,"locus YAL013W, strain DEP1, stronger effect = lower value",0.718 (active)
same,normalized growth,"locus YAL021C, strain ccr4, stronger effect = lower value",0.962 (inactive)
same,normalized growth,"locus YAL026C, strain drs2, stronger effect = lower value",0.911 (inactive)
same,normalized growth,"locus YAL030W, strain snc1, stronger effect = lower value",0.876 (active)
same,normalized growth,"locus YBL061C, strain skt5, stronger effect = lower value",0.739 (active)
same,normalized growth,"locus YBR009C, strain hhf1, stronger effect = lower value",0.882 (active)
same,normalized growth,"locus YBR021W, strain FUR4, stronger effect = lower value",0.913 (inactive)
same,normalized growth,"locus YBR023C, strain chs3, stronger effect = lower value",0.747 (active)
same,normalized growth,"locus YBR171W, strain sec66, stronger effect = lower value",1.01 (inactive)
same,normalized growth,"locus YBR229C, strain ROT2, stronger effect = lower value",0.929 (inactive)
same,normalized growth,"locus YBR231C, strain swc5, stronger effect = lower value",0.751 (active)
same,normalized growth,"locus YBR279W, strain paf1, stronger effect = lower value",0.796 (active)
same,normalized growth,"locus YCL011C, strain gbp2, stronger effect = lower value",0.881 (active)
same,normalized growth,"locus YCL016C, strain dcc1, stronger effect = lower value",0.869 (active)
same,normalized growth,"locus YCL029C, strain bik1, stronger effect = lower value",0.926 (inactive)
same,normalized growth,"locus YCL061C, strain MRC1, stronger effect = lower value",0.947 (inactive)
same,normalized growth,"locus YCL069W, strain vba3, stronger effect = lower value",0.987 (inactive)
same,normalized growth,"locus YCR088W, strain abp1, stronger effect = lower value",1.01 (inactive)
same,normalized growth,"locus YDL005C, strain med2, stronger effect = lower value",0.995 (inactive)
same,normalized growth,"locus YDL035C, strain GPR1, stronger effect = lower value",0.72 (active)
same,normalized growth,"locus YDL040C, strain nat1, stronger effect = lower value",0.991 (inactive)
same,normalized growth,"locus YDL074C, strain BRE1, stronger effect = lower value",0.727 (active)
same,normalized growth,"locus YDL101C, strain DUN1, stronger effect = lower value",0.903 (inactive)
same,normalized growth,"locus YDL134C, strain PPH21, stronger effect = lower value",0.736 (active)
same,normalized growth,"locus YDL185W, strain tfp1, stronger effect = lower value",0.995 (inactive)
same,normalized growth,"locus YDL192W, strain arf1, stronger effect = lower value",0.859 (active)
same,normalized growth,"locus YDR001C, strain nth1, stronger effect = lower value",1.01 (inactive)
same,normalized growth,"locus YDR069C, strain doa4, stronger effect = lower value",0.711 (active)
same,normalized growth,"locus YDR101C, strain arx1, stronger effect = lower value",0.953 (inactive)
same,normalized growth,"locus YDR137W, strain rgp1, stronger effect = lower value",1.01 (inactive)
same,normalized growth,"locus YDR159W, strain sac3, stronger effect = lower value",1.07 (inactive)
same,normalized growth,"locus YDR162C, strain NBP2, stronger effect = lower value",0.664 (active)
same,normalized growth,"locus YDR195W, strain ref2",1.14 (inactive)
same,normalized growth,"locus YDR297W, strain sur2, stronger effect = lower value",0.828 (active)
same,normalized growth,"locus YDR318W, strain mcm21, stronger effect = lower value",0.911 (active)
same,normalized growth,"locus YDR334W, strain swr1, stronger effect = lower value",0.92 (inactive)
same,normalized growth,"locus YDR335W, strain msn5, stronger effect = lower value",0.981 (inactive)
same,normalized growth,"locus YDR388W, stronger effect = lower value",0.917 (active)
same,normalized growth,"locus YDR392W, strain spt3, stronger effect = lower value",0.78 (inactive)
same,normalized growth,"locus YDR502C, strain sam2, stronger effect = lower value",0.938 (inactive)
same,normalized growth,"locus YEL003W, strain gim4, stronger effect = lower value",0.94 (inactive)
same,normalized growth,"locus YEL037C, strain rad23, stronger effect = lower value",0.958 (inactive)
same,normalized growth,"locus YEL061C, strain CIN8 (second series), stronger effect = lower value",1.01 (inactive)
same,normalized growth,"locus YEL061C, strain CIN8, stronger effect = lower value",0.869 (active)
same,normalized growth,"locus YER015W, strain faa2, stronger effect = lower value",0.653 (active)
same,normalized growth,"locus YER016W, strain bim1, stronger effect = lower value",0.963 (inactive)
same,normalized growth,"locus YER110C, stronger effect = lower value",0.989 (inactive)
same,normalized growth,"locus YER111C, strain swi4, stronger effect = lower value",0.969 (inactive)
same,normalized growth,"locus YER155C, strain BEM2 (second series), stronger effect = lower value",0.956 (inactive)
same,normalized growth,"locus YER155C, strain BEM2, stronger effect = lower value",0.98 (inactive)
same,normalized growth,"locus YER167W, strain BCK2, stronger effect = lower value",0.896 (active)
same,normalized growth,"locus YFR010W, strain ubp6, stronger effect = lower value",0.895 (active)
same,normalized growth,"locus YGL078C, strain dbp3, stronger effect = lower value",1 (inactive)
same,normalized growth,"locus YGL086W, strain mad1, stronger effect = lower value",0.861 (active)
same,normalized growth,"locus YGL167C, strain pmr1, stronger effect = lower value",0.976 (inactive)
same,normalized growth,"locus YGL173C, strain kem1, stronger effect = lower value",0.666 (active)
same,normalized growth,"locus YGL227W, strain vid30, stronger effect = lower value",1.01 (inactive)
same,normalized growth,"locus YGL240W, strain doc1, stronger effect = lower value",1.02 (inactive)
same,normalized growth,"locus YGL248W, strain PDE1, stronger effect = lower value",0.705 (active)
same,normalized growth,"locus YGL253W, strain hxk2, stronger effect = lower value",0.87 (active)
same,normalized growth,"locus YGR135W, strain pre9, stronger effect = lower value",0.955 (inactive)
same,normalized growth,"locus YGR252W, strain gcn5, stronger effect = lower value",1.03 (inactive)
same,normalized growth,"locus YHR013C, strain ard1, stronger effect = lower value",0.755 (active)
same,normalized growth,"locus YHR027C, strain rpn1, stronger effect = lower value",0.614 (active)
same,normalized growth,"locus YHR030C, strain SLT2, stronger effect = lower value",0.886 (active) and 0.97 (inactive)
same,normalized growth,"locus YHR079C, strain IRE1 (second series), stronger effect = lower value",1 (inactive)
same,normalized growth,"locus YHR079C, strain IRE1, stronger effect = lower value",0.992 (inactive)
same,normalized growth,"locus YHR094C, strain hxt1, stronger effect = lower value",1.01 (inactive)
same,normalized growth,"locus YHR129C, strain ARP1, stronger effect = lower value",0.769 (active)
same,normalized growth,"locus YHR142W, strain chs7, stronger effect = lower value",0.838 (active)
same,normalized growth,"locus YHR200W, strain rpn10, stronger effect = lower value",0.893 (active)
same,normalized growth,"locus YIL066C, strain RNR3, stronger effect = lower value",0.663 (active)
same,normalized growth,"locus YIL073C, strain SPO22, stronger effect = lower value",0.537 (active)
same,normalized growth,"locus YIL125W, strain kgd1, stronger effect = lower value",0.982 (inactive)
same,normalized growth,"locus YIR030C, strain dcg1, stronger effect = lower value",0.995 (inactive)
same,normalized growth,"locus YJL092W, strain hpr5, stronger effect = lower value",0.977 (inactive)
same,normalized growth,"locus YJL095W, strain BCK1 (second series), stronger effect = lower value",0.834 (active)
same,normalized growth,"locus YJL095W, strain BCK1, stronger effect = lower value",0.719 (active) and 0.977 (inactive)
same,normalized growth,"locus YJL115W, strain asf1, stronger effect = lower value",1.01 (inactive)
same,normalized growth,"locus YJL129C, strain trk1, stronger effect = lower value",1.02 (inactive)
same,normalized growth,"locus YJL134W, strain LCB3, stronger effect = lower value",0.944 (inactive)
same,normalized growth,"locus YJL154C, strain vps35, stronger effect = lower value",1.01 (inactive)
same,normalized growth,"locus YJL164C, strain tpk1, stronger effect = lower value",0.77 (active)
same,normalized growth,"locus YJL166W, strain qcr8, stronger effect = lower value",0.811 (active)
same,normalized growth,"locus YJL168C, strain set2, stronger effect = lower value",0.996 (inactive)
same,normalized growth,"locus YJL187C, strain SWE1 (second series), stronger effect = lower value",0.77 (active)
same,normalized growth,"locus YJL187C, strain SWE1, stronger effect = lower value",0.803 (active)
